This is part of a sample that, as a whole, favours compounds with a hit. Of some 83,000 tested, about 20% had one in any assay.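 Each cell line was grown in a 96-well plate and treated with one concentration of compound for 48 hours. Values below 10 were considered active.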 Values without a mark were called inactive. Activity calls are given as the source filed them.

Drawing on PubChem BioAssay (NCI), this text covers growth for three compounds.

For the experiment, the system named is HL-60(TB) leukemia. Kind of experiment: NCI-60 one-dose screen, 48 h (100 = growth as untreated, 0 = no growth, -100 = all killed). As to conditions: 10 µM unless noted.
Consider `COC(=O)OC1C(O[C@H]2C[C@H]3[C@@H]4CC=C5C[C@@H](O)CC[C@]5(C)[C@H]4CC[C@]3(C)[C@H]2[C@H](C)C(=O)CCC(C)C)OCC(O)C1OC1OCC(O)C(O)C1OC(=O)c1ccc(OC)cc1` (stereo partly drawn), for which the growth was -22.3% (active).
`Cc1nn(-c2ccccc2)nc1C(=O)Nc1ccccc1C(=O)NCC1CC1`: the growth is 95.8%.
As to `O=C1NC(=O)c2c1c1c3ccccc3[nH]c1c1oc3cc(Br)ccc3c21`, the growth was 104%.
